# Source: PubChem BioAssay (EPA / NIEHS)
# Calls of active or inactive are those of the source. The calls were made as follows: active = hit-call score of the fitted dose curve at least 0.9, where 1 is the maximum; inactive = score below 0.9.
# Assay: ATG_TGFb_CIS: Attagene CIS-FACTORIAL HepG2 Assay for human Transforming Growth Factor (TGF) (AID 2282967)
# Conditions: HepG2 Attagene CIS TGFb reporter, mRNA transcription; actives raise or lower the signal
# Procedure: ATG_CIS is a cell-based, multiplexed-readout assay that uses HepG2, a human liver cell line, with measurements taken at 24 hours after chemical dosing in a 24-well plate.ATG_TGFb_CIS is one of 52 assay component(s) measured or calculated from the ATG_CIS assay. It is designed to make measurements of mRNA induction, a form of inducible reporter, as detected with fluorescence intensity signals by Reverse transcription polymerase chain reaction (RT-PCR) and Capillary electrophoresis technology.Data from the assay component ATG_TGFb_CIS was analyzed into 1 assay endpoint. This assay endpoint, ATG_TGFb_CIS, was analyzed with bidirectional fitting relative to DMSO as the negative control and baseline of activity. Using a type of inducible reporter, measures of mRNA for gain or loss-of-signal activity can be used to understand the reporter gene at the transcription factor-level as they relate to the gene TGFB1. Furthermore, this assay endpoint can be referred to as a primary readout, because this assay has produced multiple assay endpoints where this one serves a reporter gene function. To generalize the intended target to other relatable targets, this assay endpoint is annotated to the growth factor intended target family, where the subfamily is transforming growth factor beta.
# Human liver HepG2 cells are transiently transfected with multiple reporter transcription units (MRTUs) in 6-well plates using FuGene 6 reagent (Roche; 3 ml FuGene/1 mg DNA). The MRTU constructs are regulated by a cis-regulating element (promoter). […] A major difference between the CIS and TRANS system is that in CIS activities of endogenous TFs are measured, whereas the TRANS assay evaluates changes in activities of exogenous, chimeric NR-Gal4 proteins. […] At the end of 24 hour incubation, total RNA was isolated using TriZol reagent (Invitrogen). The isolated RNA is then reverse-transcribed using oligo(dT) primer and Mo-MLV reverse transcriptase (Invitrogen) with DNAse I (Ambion) treatment for 30 min. The one-tenth of the produced cDNA was amplified by PCR using Taq DNA polymerase (Invitrogen) and two reporter sequence-specific primers. The PCR products were fluorescently labeled by primer extension with 6-arboxyfluorescein (6-FAM) 5'-labeled reporter sequence-specific primer (2 min at 95 C, 20 s at 68 C and 10 min at 72 C) and these products were digested with 5U of HpaI (New England Biolabs) for 2h at 37 C. The fragments were purified using Qiaquick PCR columns (Qiagen), analyzed on an ABI 3130xL genetic analyzer (Applied Biosystems) with peak positions identified by using a set of X-rhodamine (ROX)-labeled MapMarker1000 molecular weight standards (BioVentures). The raw capillary electrophoresis data was processed using Attagraph software (Attagene).
Structure (SMILES),outcome,AC50
COc1c2ccoc2cc2oc(=O)ccc12,inactive,
CC=CC(=O)N(CC)c1ccccc1C,inactive,
c1ccc2c(c1)ccc1ncccc12,inactive,
c1cc(C(c2ccc(OCC3CO3)cc2)C(c2ccc(OCC3CO3)cc2)c2ccc(OCC3CO3)cc2)ccc1OCC1CO1 (stereo not given),inactive,
O=S(=O)(Oc1ccc(Cl)cc1Cl)c1ccccc1,,63.4 µM (active)
C[Si](C)(C)O[Si](O)(O)O,inactive,
CC/C=C\CCOC(=O)CCCCC,inactive,
CC(=O)Nc1nnc(S(N)(=O)=O)s1,inactive,
O=c1cc[nH]c(=S)[nH]1,inactive,
C(=CC=Nc1ccccc1)C=CNc1ccccc1,inactive,
c1cc(N(CC2CO2)CC2CO2)ccc1OCC1CO1 (stereo not given),inactive,
CC(C)C(=O)C(C)C,inactive,
CCOC(=O)NNc1nncc2ccccc12,inactive,
Cc1cc(O)c(Cl)c(C)c1Cl,inactive,
COc1cc(NC(=O)CC(C)=O)c(OC)cc1Cl,inactive,
CCCCCCCCCCOS(=O)(=O)O,inactive,
CCCCCCCCCCc1ccccc1,inactive,
CCOC(=O)CC,inactive,
OC1CCCC1,inactive,
CC(=O)OC1C2(C)CCC(C2)C1(C)C (stereo not given),inactive,

Structure (SMILES),outcome,AC50
C=CCOCC(O)CCl (stereo not given),inactive,
CCOc1nc(F)cc2nc(S(=O)(=O)Nc3c(Cl)cccc3C(=O)OC)nn12,inactive,
C=CC(C)(CCC=C(C)C)OC(=O)C(C)C (stereo not given),inactive,
Nc1nc2ccccc2[nH]1,inactive,
OC1OCCOC1O (stereo not given),inactive,
CCCCCCCCCCCCCOP(=O)(O)O,inactive,
COC(=O)c1sccc1S(N)(=O)=O,inactive,
COc1cc(C)ccc1C(C)C,inactive,
CCO[Si](CCCN=C=O)(OCC)OCC,inactive,
CC1=CC[C@H]2C[C@@H]1C2(C)C,inactive,
O=c1c2ccccc2nnn1CCl,inactive,
OC1CCCCCCCCCCC1,inactive,
CO[Si](CCC1CCC2OC2C1)(OC)OC (stereo not given),inactive,
CC(C)c1ccc(C#N)cc1,inactive,
CCc1ccc2c(c1)C(=O)c1ccccc1C2=O,inactive,
C=CC(C)(C)C,inactive,
O=Cc1ccc(CO)o1,inactive,
COCc1c(C(C)C)nc(C(C)C)c(/C=C/[C@@H](O)C[C@@H](O)CC(=O)O)c1-c1ccc(F)cc1,inactive,
O=C(OCC1CCC2OC2C1)C1CCC2OC2C1 (stereo not given),inactive,
O=C(Nc1ccccc1)c1ccccc1O,inactive,
